Experiment [1] can be described thus: qHTS assay to identify small molecule antagonists of the estrogen related receptor (ERR) signaling pathway from Tox21 library - cell viability counter screen (AID 1224834). Note: nearly all actives have a fitted effect of over 30% in size. Note: potency is the fitted concentration of half-maximal effect. A digest of the protocol: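 Seeded ERR cells were rested 6 h at 37 C/5% CO2 before compounds, positive and negative controls or DMSO were added. Incubation continued for 17.5 h, and viability was then quantified by CellTiter-Fluor fluorescence.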

The target in experiment [2] is Luciferin 4-monooxygenase (Photinus pyralis) (UniProt P08659). As to the kind of experiment: qHTS assay to identify small molecule inhibitors of firefly luciferase (AID 1224835). Note: nearly all actives have a fitted effect of over 25% in size. Note: potency is the fitted concentration of half-maximal effect. The gist of the method: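 Inhibition of purified Photinus luciferase is measured by luminescence. Substrate levels (D-luciferin, ATP) sit at their KM values. Each compound is tested in a concentration series.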
Chain of Luciferin 4-monooxygenase (Photinus pyralis) (P08659 whole entry, looked up): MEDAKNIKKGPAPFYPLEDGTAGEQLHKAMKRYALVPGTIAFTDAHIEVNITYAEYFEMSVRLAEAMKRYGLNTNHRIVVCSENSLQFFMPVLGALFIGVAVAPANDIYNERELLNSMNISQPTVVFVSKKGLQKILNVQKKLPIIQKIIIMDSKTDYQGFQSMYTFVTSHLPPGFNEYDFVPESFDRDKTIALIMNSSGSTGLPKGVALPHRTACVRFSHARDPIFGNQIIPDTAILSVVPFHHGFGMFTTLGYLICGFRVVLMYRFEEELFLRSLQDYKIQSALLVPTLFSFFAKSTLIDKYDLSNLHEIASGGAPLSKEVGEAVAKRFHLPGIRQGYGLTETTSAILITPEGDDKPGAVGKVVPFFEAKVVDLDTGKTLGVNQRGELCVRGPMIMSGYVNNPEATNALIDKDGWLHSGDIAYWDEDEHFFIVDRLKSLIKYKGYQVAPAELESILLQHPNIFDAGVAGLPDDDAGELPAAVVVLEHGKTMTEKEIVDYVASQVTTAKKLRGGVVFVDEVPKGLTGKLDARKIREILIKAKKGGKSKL

A short description of experiment [3]: qHTS assay to identify small molecule agonists of the constitutive androstane receptor (CAR) signaling pathway - cell viability counter screen (AID 1224836). Note: nearly all actives have a fitted effect of over 45% in size. A digest of the protocol: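 Fluorescence from CellTiter-Fluor indicates live cells after 23 h exposure. The human hepatoma line expresses hCAR and a CYP2B6-2.2kb reporter. Incubation medium contains 0.75 uM PK11195 (final).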

Experiment [4] in a line: qHTS assay to identify small molecule antagonists of the constitutive androstane receptor (CAR) signaling pathway - cell viability counter screen (AID 1224837). Note: nearly all actives have a fitted effect of over 45% in size. The gist of the method: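 To flag cytotoxic false antagonists, HepG2 hCAR/CYP2B6-2.2kb cells were treated 23 hr with 15-concentration compound series and 50 nM CITCO at 37 C/5% CO2; CellTiter-Fluor fluorescence was the measured end point.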

For experiment [5], the target named is Nuclear receptor subfamily 1 group I member 3 (Homo sapiens) (UniProt Q14994). Description: qHTS assay to identify small molecule antagonists of the constitutive androstane receptor (CAR) signaling pathway (AID 1224838).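 Note: HepG2 cells stably expressing hCAR with CYP2B6 luciferase reporter stimulated by CITCO; nearly all actives have a fitted effect of over 40% in size.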 A digest of the protocol: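 Human hepatoma HepG2 cells expressing hCAR and a CYP2B6 promoter (2.2 kb) luciferase construct; compound titration (15 points) with 50 nM CITCO final, 24 h at 37 C/5% CO2; luminescence via ONE-Glo after 30 min at room temperature.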
Chain of Nuclear receptor subfamily 1 group I member 3 (Homo sapiens) (Q14994 whole entry, looked up): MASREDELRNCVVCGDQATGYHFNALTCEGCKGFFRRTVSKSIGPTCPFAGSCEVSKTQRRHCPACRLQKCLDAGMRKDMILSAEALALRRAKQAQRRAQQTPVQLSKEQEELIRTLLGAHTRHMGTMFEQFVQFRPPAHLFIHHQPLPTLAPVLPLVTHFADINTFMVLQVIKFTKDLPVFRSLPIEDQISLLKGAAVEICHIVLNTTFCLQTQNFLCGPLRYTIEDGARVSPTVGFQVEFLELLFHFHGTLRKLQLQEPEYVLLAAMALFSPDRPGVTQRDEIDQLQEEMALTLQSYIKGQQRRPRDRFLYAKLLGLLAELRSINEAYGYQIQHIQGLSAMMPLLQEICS

For experiment [6] the target is unchanged. Description: qHTS assay to identify small molecule agonists of the constitutive androstane receptor (CAR) signaling pathway (AID 1224839).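 Note: HepG2 cells stably carrying human CAR and a CYP2B6 luciferase reporter; nearly all actives have a fitted effect of over 15% in size.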 A digest of the protocol:
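Stable hCAR/CYP2B6-2.2kb HepG2 line in DMEM with 10% FBS; compounds (15 concentrations) and 0.75 uM PK11195 final, 24 h at 37 C/5% CO2, then ONE-Glo luminescence after 30 min.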

A short description of experiment [7]: qHTS assay to identify small molecule antagonists of the estrogen related receptor signaling pathway with the pleiotropic PPARgamma coactivator (PGC) from Tox21 10K library - cell viability counter screen (AID 1224840; active = well fitted cell-killing curve with a large enough effect in the repeat runs, not every such curve was filed as active; note: nearly all actives have a fitted effect of over 40% in size). The gist of the method:
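Seeded PGC/ERR cells (2,000/well, 6 h, 37 C/5% CO2) get compound by pin tool; 17.5 h incubation at 37 C; CellTiter-Fluor added, 30 min, fluorescence measured.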

Experiment [8] in a line: qHTS assay to identify small molecule agonists of the hypoxia (HIF-1) signaling pathway - cell viability counter screen (AID 1224844; calls by dose curve; note: nearly all actives have a fitted effect of over 50% in size). The gist of the method: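 HRE-bla ME-180; 0.5% dFBS; cpd 17 h, 37C, 5% CO2; CellTiter-Glo lum., 30 min RT, post-FRET read, same wells.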
Experiment [9] can be described thus: qHTS assay to identify small molecule agonists of H2AX (AID 1224845; active = well fitted activation curve with a large enough effect in the signal ratio in the repeat runs, not every such curve was filed as active; the % refers to the signal ratio). The gist of the method: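 Phospho-H2AX Ser139 measured by HTRF (ex 320 nm; em 665 and 620 nm) after 24 hr antibody incubation. Compounds, 15 concentrations, 0.76% DMSO, were applied to CHO-K1 cells for 3hr at 37C before lysis.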
The nature of experiment [10]: qHTS assay to identify small molecule agonists of H2AX - cell viability counter screen (AID 1224847; calls by dose curve; note: top concentration of the series differs between compounds; nearly all actives have a fitted effect of over 30% in size). A digest of the protocol: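 Viability of CHO-K1 (wild type) cells after 3 hr compound exposure was measured by CellTiter-Glo luminescence.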
Experiment [11] can be described thus: qHTS RealTime-Glo MT Cell Viability Assay in HepG2 cells - 24 hour (AID 1224867). Note: nearly all actives have a fitted effect of over 50% in size. The gist of the method: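 Tox21 10K library screened in qHTS format on HepG2 cells carrying RealTime-Glo reagents. Compounds were added after a 5 h preincubation, and the luminescent signal from continuous culture was measured repeatedly during 40 h treatment.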
A short description of experiment [12]: qHTS RealTime-Glo MT Cell Viability Assay in HEK293 cells - 32 hour (AID 1224868). Note: top concentration of the series differs between compounds; nearly all actives have a fitted effect of over 50% in size. The gist of the method: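 Luminescence generated by NanoLuc from substrate produced by living HEK293 cells served as the viability signal. Each value reflects the reading at its stated time point during continuous 40 h compound exposure at 37 C.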
The nature of experiment [13]: A CellTox Green Cytotoxicity Assay to monitor cytotoxicity in HEK293 cells - 0 hour (AID 1224869). Note: nearly all actives have a fitted effect of over 50% in size. The gist of the method: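 Tox21 screen in HEK293: membrane-impermeant cyanine dye fluoresces on binding dead-cell DNA; compound pinned 5 h post-seeding, plates held at 37 C, signal read repeatedly through 40 h.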
A short description of experiment [14]: qHTS assay to identify small molecule agonists of the hypoxia (HIF-1) signaling pathway (AID 1224846; active = well fitted activation curve with a large enough effect in the signal ratio in the repeat runs, not every such curve was filed as active; the % refers to the signal ratio). A digest of the protocol: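 Reporter induction in HRE-bla ME-180 cells is taken as agonism: cells sit 5 hrs after plating, receive compounds or DMSO only, incubate 17 hrs at 37C under 5% CO2, and are loaded with CCF4-AM for beta-lactamase FRET measurement.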

Experiment [15] in a line: qHTS assay to identify small molecule antagonists of the estrogen related receptor signaling pathway with the pleiotropic PPARgamma coactivator (PGC) from Tox21 10K library (AID 1224841; call rule not given here). A digest of the protocol: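 Test chemicals dissolved in DMSO were applied to pre-incubated (6 h) PGC/ERR cells at 2,000 cells/well for an 18 h, 37 C treatment; reporter luminescence was then read using One-Glo.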

Experiment [16] can be described thus: qHTS assay to identify small molecule agonists of the estrogen related receptor signaling pathway with the pleiotropic PPARgamma coactivator (PGC) from Tox21 10K library (AID 1224842). Note: nearly all actives have a fitted effect of over 15% in size. A digest of the protocol:
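Luminescence from One-Glo (30 min, room temperature) measured after PGC/ERR cells had 18 h at 37 C with pinned compound (23 nL in DMSO). Cells had been seeded at 2,000 per well and pre-incubated 6 h.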

The target of experiment [17] is Thyrotropin receptor (Homo sapiens) (UniProt P16473). Description: qHTS assay to identify small molecule agonists of the thyroid stimulating hormone receptor (TSHR) signaling pathway (AID 1224843; calls by dose curve; note: nearly all actives have a fitted effect of over 45% in size). A digest of the protocol:
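Agonist activity read as cAMP rise via d2/cryptate HTRF competition, 1 h room-temperature detection, in HEK293 cells expressing TSHR. Fifteen-point titrations, each run in triplicate, with a 30 min room-temperature incubation beforehand.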

Experiment [18] is described as follows: qHTS assay to identify small molecule antagonists of the estrogen related receptor (ERR) signaling pathway from Tox21 library (AID 1224848). Note: nearly all actives have a fitted effect of over 50% in size. Note: potency is the fitted concentration of half-maximal effect. The gist of the method: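 Luciferase luminescence (ONE-Glo, 30 min room temperature) was the read-out. Cells of the NTP-supplied ERR line, 2,000 per well, were given 6 h at 37 C before compound addition in DMSO and 18 h exposure at 37 C.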

The nature of experiment [19]: qHTS assay to identify small molecule agonists of the estrogen related receptor (ERR) signaling pathway from Tox21 library (AID 1224849; calls by dose curve; note: nearly all actives have a fitted effect of over 15% in size). To be noted: ERR reporter cell line, ONE-Glo luciferase, 18 h. A digest of the protocol:
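Tox21 compounds tested for ERR agonism in an NTP reporter cell line: 18 h treatment at 37 C, then ONE-Glo luminescence.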

A short description of experiment [20]: qHTS assay to identify small molecule agonists of the estrogen related receptor signaling pathway with the pleiotropic PPARgamma coactivator (PGC) (AID 1224823). The gist of the method:
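Compounds dissolved in DMSO are added by pin tool to PGC/ERR cells that have settled for 6 h, and incubation continues 18 h at 37 C. Reporter output is measured as One-Glo luminescence.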

Structures are written as SMILES. Values joined by “and” are separate entries in the source; they are usually repeats but may differ in a detail not shown here. Equal values may be shown once. Results filed as inconclusive are left out. Some compounds were tested as several samples or in several runs, with calls that do not always agree. Active and inactive are the calls of the source. Unless noted, calls come from the whole dose curve; as a rule, active = well fitted curve in the direction sought with a large enough effect in the repeat runs; inconclusive = weak or mixed curves; inactive = no such curve, though single readings can be large; an effect the other way counts as inactive or inconclusive.
% is set by controls: 0 for no effect and ±100 for the full control effect.

Chain of Thyrotropin receptor (Homo sapiens) (P16473 whole entry, looked up): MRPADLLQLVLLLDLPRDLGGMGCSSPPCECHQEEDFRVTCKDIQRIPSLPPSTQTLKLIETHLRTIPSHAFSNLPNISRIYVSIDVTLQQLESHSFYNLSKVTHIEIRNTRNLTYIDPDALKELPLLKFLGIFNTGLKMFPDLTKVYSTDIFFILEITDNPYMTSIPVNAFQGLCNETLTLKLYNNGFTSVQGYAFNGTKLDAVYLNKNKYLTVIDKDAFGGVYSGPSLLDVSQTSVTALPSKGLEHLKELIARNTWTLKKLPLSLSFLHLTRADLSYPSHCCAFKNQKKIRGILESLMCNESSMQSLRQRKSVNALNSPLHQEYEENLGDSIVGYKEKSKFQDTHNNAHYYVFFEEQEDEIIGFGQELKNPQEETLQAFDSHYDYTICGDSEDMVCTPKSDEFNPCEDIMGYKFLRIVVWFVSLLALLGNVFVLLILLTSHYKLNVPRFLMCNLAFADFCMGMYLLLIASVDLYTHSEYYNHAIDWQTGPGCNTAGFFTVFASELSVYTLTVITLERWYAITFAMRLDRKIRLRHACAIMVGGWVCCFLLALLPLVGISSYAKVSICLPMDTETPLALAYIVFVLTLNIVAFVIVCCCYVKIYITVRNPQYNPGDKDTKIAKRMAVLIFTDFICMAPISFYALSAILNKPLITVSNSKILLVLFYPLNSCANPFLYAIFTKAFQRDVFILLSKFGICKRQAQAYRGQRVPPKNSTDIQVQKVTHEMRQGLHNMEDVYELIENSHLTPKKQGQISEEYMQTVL

Consider `OCC1CCCO1` (configuration not stated), for which the Potency result in experiment [1], in experiment [2], in [3], in experiment [4], in experiment [5] and in [6] was “inactive” each time. Moreover, the Potency entry in [7], in experiment [8], in experiment [9], in [10], in [11] and in [12] was “inactive” in each case. Moreover, in experiment [13], the Potency result was “inactive”.
Take `CCCCOCCOCCOC(=O)CCCCC(=O)OCCOCCOCCCC`: the Potency entry in [1], in [2], in experiment [3], in experiment [4], in [5] and in experiment [6] was “inactive” throughout. Besides, the Potency entry in [7], in experiment [8], in experiment [9], in experiment [11] and in experiment [12] was “inactive” each time. In addition, in [14], the compound was called inactive.
Turning to `CC(=O)CCc1ccccc1`, the Potency result in [1], in experiment [2], in [3], in [4], in [6] and in experiment [7] was “inactive” throughout. Further, the Potency entry in [15], in experiment [16], in [17], in experiment [8], in experiment [9] and in [18] was “inactive” in each case. The Potency entry in experiment [11], in experiment [12] and in [13] was “inactive” each time. Also, in experiment [14], the compound was called inactive. The activity change, positive = activation in experiment [19] (at 92.4 µM (top of the series)) was 1.01% (inactive) and -0.812% (inactive).
As for `CCCCCC/C=C/CCCCCCCC(=O)O`, the Potency result in experiment [1], in [3], in [4], in experiment [6], in [7] and in experiment [17] was “inactive” each time. The Potency entry in experiment [8], in experiment [9], in experiment [10], in [11] and in [12] was “inactive” throughout. The Potency entry in experiment [2] is “inactive and 71 µM (active)”. For the same compound, the outcome in experiment [14] was inactive.
Consider `Cc1cc(=O)[nH]c(C(C)C)n1`, for which the Potency result in experiment [1], in experiment [2], in experiment [3], in [4], in experiment [6] and in [7] was “inactive” each time. In addition, the Potency result in experiment [15], in experiment [16], in [17], in experiment [8], in [9] and in [18] was “inactive” each time. Besides, the Potency entry in experiment [11], in experiment [12] and in experiment [13] was “inactive” each time. Further, in experiment [19] (at 92.4 µM (top of the series)), the activity change, positive = activation was 2.86% (inactive) and -3.8% (inactive).
With `OC1CCCC1`, the Potency result in experiment [1], in experiment [2], in [3], in experiment [4], in experiment [5] and in experiment [6] was “inactive” each time. The Potency result in experiment [7], in experiment [15], in experiment [16], in [17], in [8] and in [9] was “inactive” throughout. Further, the Potency result in experiment [10], in experiment [18], in experiment [11], in [12] and in experiment [13] was “inactive” throughout. The call in experiment [14] was inactive. Besides, the activity change, positive = activation in [19] (at 92.4 µM (top of the series)) is 4.85% (inactive) and 0.946% (inactive).
For the compound `CS(=O)(=O)Nc1ccc([N+](=O)[O-])cc1Oc1ccccc1`, the Potency result in [20], in experiment [5], in experiment [6], in experiment [15], in experiment [16] and in [17] was “inactive” throughout. Further, the Potency entry in [8], in experiment [9], in [10], in experiment [11] and in [12] was “inactive” in each case. The Potency in experiment [1] was 30.6 µM (active); in experiment [18] it was 38.6 µM (active). The activity change, positive = activation is -19.6% (inactive) in [19] (at 42.5 µM (top of the series)) and -48.5% (inactive) in experiment [19] (at 92.4 µM (top of the series)).
On to `O=C(Cl)c1c(Cl)c(Cl)c(C(=O)Cl)c(Cl)c1Cl`, for which the Potency entry in [1], in experiment [2], in experiment [3], in experiment [4], in experiment [6] and in [7] was “inactive” each time. The Potency result in experiment [15], in [16], in experiment [8], in experiment [9], in [10] and in experiment [18] was “inactive” in each case. Further, the Potency result in experiment [11], in experiment [12] and in experiment [13] was “inactive” each time. Besides, the outcome in experiment [14] was inactive. In experiment [19] (at 92.4 µM (top of the series)), the activity change, positive = activation is 2.78% (inactive) and 1.3% (inactive).

Source of the values: PubChem BioAssay (Tox21).
